Inconclusive results are not listed. Active and inactive are the calls of the source. Unless noted, calls come from the whole dose curve; as a rule, active = well fitted curve in the direction sought with a large enough effect in the repeat runs; inconclusive = weak or mixed curves; inactive = no such curve, though single readings can be large; an effect the other way counts as inactive or inconclusive.
Key:
[1] = qHTS assay to identify small molecule agonists of the sonic hedgehog signaling (Shh) pathway (AID 1259368; calls by dose curve;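 note: NIH/3T3-derived 3T3Gli1-Luc cells carrying a stable Gli1-driven firefly luciferase reporter; series mostly up to about 92 µM; nearly all actives have a fitted effect of over 15% in size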)
Method in brief: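 Luminescence was read after 30 min at room temperature with luciferase reagent. Before that, 3T3Gli1-Luc cells (NIH/3T3 clone, stable Gli1-Luc reporter; 2,000/well) were exposed to compounds for 24 hr at 37C, 5% CO2, compounds being added 4 hr post-plating.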

[2] = qHTS assay to identify small molecule antagonists of the estrogen receptor beta (ER-beta) signaling pathway - cell viability counter screen (AID 1259382);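 note: HEK293T cells carrying ER-beta-UAS-bla reporter stimulated with estradiol; series mostly up to about 92 µM; nearly all actives have a fitted effect of over 55% in size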
Method in brief: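 Cytotoxicity was measured in the same wells by CellTiter-Glo luminescence after 30 min at room temperature. Cells were ER-beta-bla HEK293T in charcoal-stripped serum, given compound together with 1 nM E2 and incubated 16 h at 37C.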

[3] = qHTS assay to identify small molecule agonists or antagonists of the thyroid stimulating hormone receptor (TSHR) signaling pathway - wild type cell line counter screen (AID 1259384; calls by dose curve)
Method in brief: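 Counter screen in untransfected Hek293: compounds (15-point titration, triplicate) plus phosphodiesterase inhibitor Ro20-1724 added after 18 h plating; 30 min RT. Intracellular cAMP via competitive d2/cryptate immunoassay, 1 h incubation.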

[4] = target: Thyrotropin receptor (Homo sapiens) (UniProt P16473); test: qHTS assay to identify small molecule antagonists of the thyroid stimulating hormone receptor (TSHR) signaling pathway (AID 1259385; calls by dose curve; note: nearly all actives have a fitted effect of over 20% in size)
Thyrotropin receptor (Homo sapiens), sequence (P16473 whole entry, looked up): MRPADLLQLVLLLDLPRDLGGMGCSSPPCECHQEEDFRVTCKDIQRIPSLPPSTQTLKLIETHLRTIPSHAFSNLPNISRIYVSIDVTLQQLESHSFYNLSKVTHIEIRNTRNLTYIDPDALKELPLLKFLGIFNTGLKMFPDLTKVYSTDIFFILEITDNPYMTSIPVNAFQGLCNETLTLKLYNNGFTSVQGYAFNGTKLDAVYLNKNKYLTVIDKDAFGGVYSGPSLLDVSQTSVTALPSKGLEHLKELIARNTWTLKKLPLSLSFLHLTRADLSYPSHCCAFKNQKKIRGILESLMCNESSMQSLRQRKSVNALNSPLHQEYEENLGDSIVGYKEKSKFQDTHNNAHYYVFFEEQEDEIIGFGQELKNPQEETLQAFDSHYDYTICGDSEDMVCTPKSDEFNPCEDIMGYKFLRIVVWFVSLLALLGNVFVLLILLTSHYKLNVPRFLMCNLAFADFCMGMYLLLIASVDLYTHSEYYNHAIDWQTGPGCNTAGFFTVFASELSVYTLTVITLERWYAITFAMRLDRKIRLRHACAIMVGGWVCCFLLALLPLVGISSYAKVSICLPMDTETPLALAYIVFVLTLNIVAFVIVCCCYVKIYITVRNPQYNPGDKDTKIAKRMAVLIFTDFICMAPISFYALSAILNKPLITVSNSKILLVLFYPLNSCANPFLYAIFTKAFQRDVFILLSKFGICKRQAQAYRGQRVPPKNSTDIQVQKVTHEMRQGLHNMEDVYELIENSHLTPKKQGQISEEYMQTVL
Method in brief: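 Antagonist mode: compound-treated TSHR-expressing HEK293 cells were stimulated with 1.5 ng/mL TSH (final) in presence of Ro20-1724 for 30 min at RT. HTRF cAMP detection after 1 h; each compound tested at 15 concentrations, triplicate.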

[5] = target: Progesterone receptor (Homo sapiens) (UniProt P06401); test: qHTS assay to identify small molecule agonists of the progesterone receptor (PR) signaling pathway (AID 1346784; calls by dose curve; note: nearly all actives have a fitted effect of over 30% in size)
Progesterone receptor (Homo sapiens), sequence (P06401 whole entry, looked up): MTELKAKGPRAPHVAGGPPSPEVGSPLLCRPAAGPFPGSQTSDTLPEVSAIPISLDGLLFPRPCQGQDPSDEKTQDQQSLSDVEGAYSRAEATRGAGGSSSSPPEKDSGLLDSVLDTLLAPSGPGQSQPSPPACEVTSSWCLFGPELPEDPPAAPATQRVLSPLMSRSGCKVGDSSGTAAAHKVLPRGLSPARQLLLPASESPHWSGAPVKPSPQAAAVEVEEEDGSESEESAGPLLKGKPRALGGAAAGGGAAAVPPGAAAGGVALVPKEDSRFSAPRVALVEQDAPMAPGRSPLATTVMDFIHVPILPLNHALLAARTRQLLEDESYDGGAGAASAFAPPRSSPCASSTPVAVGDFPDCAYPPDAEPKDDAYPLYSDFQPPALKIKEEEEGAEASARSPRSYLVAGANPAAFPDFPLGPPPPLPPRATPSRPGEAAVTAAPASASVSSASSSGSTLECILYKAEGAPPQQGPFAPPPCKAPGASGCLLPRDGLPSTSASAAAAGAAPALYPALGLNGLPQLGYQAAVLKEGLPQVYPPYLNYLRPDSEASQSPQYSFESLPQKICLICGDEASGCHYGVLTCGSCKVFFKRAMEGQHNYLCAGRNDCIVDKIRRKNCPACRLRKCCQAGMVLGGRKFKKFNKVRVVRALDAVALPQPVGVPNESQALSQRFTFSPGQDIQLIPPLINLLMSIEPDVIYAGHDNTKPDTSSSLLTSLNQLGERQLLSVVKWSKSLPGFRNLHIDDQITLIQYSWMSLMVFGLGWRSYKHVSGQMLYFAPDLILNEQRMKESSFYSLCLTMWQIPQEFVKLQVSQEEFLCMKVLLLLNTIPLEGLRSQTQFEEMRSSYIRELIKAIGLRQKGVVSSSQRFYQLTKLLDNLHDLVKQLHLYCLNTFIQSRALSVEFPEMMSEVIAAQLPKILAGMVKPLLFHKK
Method in brief: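 Cells (PR-UAS-bla HEK 293T, GripTite) were plated in assay medium containing 2% charcoal-stripped FBS and incubated 6 hr. Test compounds in DMSO were added for 16 hr at 37C. FRET substrate was then loaded for 2 hr at room temperature before fluorescence reading.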

[6] = target: Progesterone receptor (Homo sapiens) (UniProt P06401); test: qHTS assay to identify small molecule antagonists of the progesterone receptor (PR) signaling pathway (AID 1346795; active = well fitted inhibition curve with a large enough effect in the signal ratio in the repeat runs, not every such curve was filed as active; the % refers to the signal ratio)
Method in brief: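 Antagonist mode: compounds tested against 1 nM (final) promegestone stimulation in HEK293T cells expressing PR-UAS-bla reporter, 16 hr at 37C, 5% CO2; beta-lactamase activity detected via B/G FRET substrate after 2 hr at room temperature.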

[7] = qHTS assay to identify small molecule antagonists of the progesterone receptor (PR) signaling pathway - cell viability counter screen (AID 1346798); note: series mostly up to about 92 µM; nearly all actives have a fitted effect of over 50% in size
Method in brief: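 Counter screen for cytotoxicity: viability of PR-UAS-bla HEK293T cells was measured with CellTiter-Glo luminescence following 16 hr compound exposure in the presence of R5020.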

[8] = qHTS assay to identify small molecule agonists of the progesterone receptor (PR) signaling pathway - cell viability counter screen (AID 1346799; calls by dose curve; note: nearly all actives have a fitted effect of over 45% in size)
Method in brief: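 Cells (PR-UAS-bla HEK293T) are plated at 3,000/well in 2% charcoal-stripped FBS medium, rested 6 hr, dosed and incubated 16 hr at 37C. CellTiter-Glo is then added and luminescence measured after 30 min at room temperature.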

[9] = qHTS assay to identify small molecule antagonists of the TGF-beta/Smad signaling pathway - cell viability counter screen (AID 1346824); note: nearly all actives have a fitted effect of over 50% in size
Method in brief: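 Cytotoxicity counter-screen run in the same wells as the beta-lactamase Smad reporter read: CellTiter-Glo luminescence after 30 min at room temperature. HEK 293T SBE-bla cells had 5 hr compound exposure at 37 C with TGF-beta1 (0.25 ng/mL stock).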

[10] = qHTS assay to identify small molecule agonists of the TGF-beta/Smad signaling pathway - cell viability counter screen (AID 1346829); note: top concentration of the series differs between compounds; nearly all actives have a fitted effect of over 45% in size
Method in brief: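 Luminescence from CellTiter-Glo, read after a 30 min room-temperature incubation, gives cell viability of SBE-bla HEK 293T cells treated 5 hr with compounds at 37 C.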

[11] = qHTS assay to identify small molecule agonists of the TGF-beta/Smad signaling pathway (AID 1346859; active = well fitted activation curve with a large enough effect in the signal ratio in the repeat runs, not every such curve was filed as active; the % refers to the signal ratio; note: series mostly up to about 77 µM)
Method in brief: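 Reporter line: HEK 293T with stably integrated SBE-controlled beta-lactamase. Compound exposure lasts 5 hr at 37 C and 5% CO2; substrate loading follows for 2 hr at room temperature, with emission read at 460 and 530 nm.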

[12] = target: Thyrotropin-releasing hormone receptor (Homo sapiens) (UniProt P34981); test: qHTS assay to identify small molecule antagonists of the thyrotropin-releasing hormone receptor (TRHR) signaling pathway (AID 1346877; active = well fitted inhibition curve with a large enough effect in the repeat runs, not every such curve was filed as active; note: series mostly up to about 51 µM)
Thyrotropin-releasing hormone receptor (Homo sapiens), sequence (P34981 whole entry, looked up): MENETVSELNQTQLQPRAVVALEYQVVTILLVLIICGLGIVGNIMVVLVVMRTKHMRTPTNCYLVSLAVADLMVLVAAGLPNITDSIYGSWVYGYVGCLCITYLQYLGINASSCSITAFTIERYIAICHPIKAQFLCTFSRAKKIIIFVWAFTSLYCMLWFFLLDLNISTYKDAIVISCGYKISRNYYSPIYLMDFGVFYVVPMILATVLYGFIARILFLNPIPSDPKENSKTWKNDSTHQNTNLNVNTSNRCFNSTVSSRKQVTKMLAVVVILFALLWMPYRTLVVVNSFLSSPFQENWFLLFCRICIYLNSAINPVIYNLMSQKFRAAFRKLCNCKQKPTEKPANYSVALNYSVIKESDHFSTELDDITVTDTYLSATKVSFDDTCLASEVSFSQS
Method in brief: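 Antagonist mode: after a 5 min room-temperature compound exposure, cells were stimulated with 1 nM (final) TRH. Dye-loaded TRHR-HEK293 cells were used, and calcium-dependent fluorescence was followed for 3 min, with 15-point titrations run in triplicate.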

[13] = target: Estrogen receptor beta (Homo sapiens) (UniProt Q92731); test: qHTS assay to identify small molecule antagonists of the estrogen receptor beta (ER-beta) signaling pathway (AID 1259378; active = well fitted inhibition curve with a large enough effect in the signal ratio in the repeat runs, not every such curve was filed as active; the % refers to the signal ratio)
Estrogen receptor beta (Homo sapiens), sequence (Q92731 whole entry, looked up): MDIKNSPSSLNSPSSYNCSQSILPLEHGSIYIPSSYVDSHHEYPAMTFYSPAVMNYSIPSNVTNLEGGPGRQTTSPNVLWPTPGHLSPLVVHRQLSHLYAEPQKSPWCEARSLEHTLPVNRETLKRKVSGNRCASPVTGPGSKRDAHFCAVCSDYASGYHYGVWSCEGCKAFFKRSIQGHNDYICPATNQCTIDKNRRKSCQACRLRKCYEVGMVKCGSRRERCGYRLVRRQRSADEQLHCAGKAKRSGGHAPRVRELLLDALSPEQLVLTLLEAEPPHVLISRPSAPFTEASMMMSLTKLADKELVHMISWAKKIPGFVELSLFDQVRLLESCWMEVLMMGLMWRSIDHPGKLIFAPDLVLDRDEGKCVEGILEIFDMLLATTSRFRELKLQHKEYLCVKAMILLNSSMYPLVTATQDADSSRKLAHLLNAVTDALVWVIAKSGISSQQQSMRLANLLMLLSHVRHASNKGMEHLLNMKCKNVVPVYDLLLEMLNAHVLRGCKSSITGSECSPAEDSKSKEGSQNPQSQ
Method in brief: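 Antagonist mode: compounds added to beta-lactamase reporter HEK293T ER-beta-UAS cells stimulated with E2 (1nM final), 16 hr at 37C. LiveBLAzer B/G FRET substrate, 2 hours room temperature, fluorescence read-out.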

[14] = qHTS assay to identify small molecule agonists of the androgen receptor (AR) signaling pathway in the presence of an antagonist - cell viability counter screen (AID 1259379); note: nearly all actives have a fitted effect of over 25% in size; note: potency is the fitted concentration of half-maximal effect;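 for activity change, negative = cytotoxicity: MDA-kb2 human breast cancer cells carrying an MMTV luciferase reporter; series mostly up to about 92 µM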
Method in brief: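 Cytotoxicity counter-screen run in the same wells as the nilutamide-challenged (3.0 µM final) AR agonist assay in MDA-kb2 cells. Compounds tested at 15 concentrations for 16 h, 37 °C without CO2; CellTiter-Fluor fluorescence read.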

[15] = qHTS assay to identify small molecule agonists of the estrogen receptor beta (ER-beta) signaling pathway - cell viability counter screen (AID 1259380); note: nearly all actives have a fitted effect of over 30% in size
Method in brief: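 Cell viability counter screen: CellTiter-Glo luminescence (30 min, room temperature) measured in the same wells as the beta-lactamase readout, after 16 hr compound exposure at 37C of ER-beta-bla HEK293T cells in 2% charcoal-stripped FBS medium.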

[16] = target: Androgen receptor (Homo sapiens) (UniProt P10275); test: qHTS assay to identify small molecule agonists of the androgen receptor (AR) signaling pathway in the presence of an antagonist (AID 1259381; calls by dose curve; note: nearly all actives have a fitted effect of over 15% in size)
Androgen receptor (Homo sapiens), sequence (P10275 whole entry, looked up): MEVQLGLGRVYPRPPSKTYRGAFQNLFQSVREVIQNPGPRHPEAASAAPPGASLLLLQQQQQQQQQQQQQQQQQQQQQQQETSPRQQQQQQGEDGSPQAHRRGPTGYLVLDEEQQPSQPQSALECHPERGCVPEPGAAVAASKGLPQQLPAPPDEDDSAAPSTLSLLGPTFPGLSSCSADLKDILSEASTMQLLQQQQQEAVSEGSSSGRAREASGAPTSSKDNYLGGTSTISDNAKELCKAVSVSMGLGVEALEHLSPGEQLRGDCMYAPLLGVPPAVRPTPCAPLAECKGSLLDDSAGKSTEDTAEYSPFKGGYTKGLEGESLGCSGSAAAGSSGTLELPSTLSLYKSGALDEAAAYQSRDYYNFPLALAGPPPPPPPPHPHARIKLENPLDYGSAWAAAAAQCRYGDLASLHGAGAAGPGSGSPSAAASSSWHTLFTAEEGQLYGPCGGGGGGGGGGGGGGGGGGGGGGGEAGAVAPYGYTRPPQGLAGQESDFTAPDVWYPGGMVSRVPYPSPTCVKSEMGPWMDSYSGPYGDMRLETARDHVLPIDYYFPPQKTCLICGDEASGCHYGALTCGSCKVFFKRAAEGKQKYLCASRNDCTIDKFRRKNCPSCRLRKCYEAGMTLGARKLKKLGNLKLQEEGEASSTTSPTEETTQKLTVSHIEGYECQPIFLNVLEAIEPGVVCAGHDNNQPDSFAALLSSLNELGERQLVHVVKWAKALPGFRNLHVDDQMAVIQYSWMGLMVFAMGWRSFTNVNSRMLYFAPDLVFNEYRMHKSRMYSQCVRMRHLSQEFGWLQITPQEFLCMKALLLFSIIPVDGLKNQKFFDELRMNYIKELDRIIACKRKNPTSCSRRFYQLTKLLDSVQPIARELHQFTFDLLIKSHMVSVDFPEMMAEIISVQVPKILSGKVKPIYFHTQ
Method in brief: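 Agonist-mode confirmation run against 3.0 uM final nilutamide: compounds titrated at 15 concentrations onto MDA-kb2 MMTV-luciferase reporter cells. Luminescence measured with ONE-Glo following 16 hr incubation, 37C, 0% CO2.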

[17] = target: Estrogen receptor (Homo sapiens) (UniProt P03372); test: qHTS assay to identify small molecule agonists of the estrogen receptor alpha (ER-alpha) signaling pathway in the presence of an antagonist (AID 1259383; calls by dose curve; note: top concentration of the series differs between compounds; nearly all actives have a fitted effect of over 15% in size)
Estrogen receptor (Homo sapiens), sequence (P03372 whole entry, looked up): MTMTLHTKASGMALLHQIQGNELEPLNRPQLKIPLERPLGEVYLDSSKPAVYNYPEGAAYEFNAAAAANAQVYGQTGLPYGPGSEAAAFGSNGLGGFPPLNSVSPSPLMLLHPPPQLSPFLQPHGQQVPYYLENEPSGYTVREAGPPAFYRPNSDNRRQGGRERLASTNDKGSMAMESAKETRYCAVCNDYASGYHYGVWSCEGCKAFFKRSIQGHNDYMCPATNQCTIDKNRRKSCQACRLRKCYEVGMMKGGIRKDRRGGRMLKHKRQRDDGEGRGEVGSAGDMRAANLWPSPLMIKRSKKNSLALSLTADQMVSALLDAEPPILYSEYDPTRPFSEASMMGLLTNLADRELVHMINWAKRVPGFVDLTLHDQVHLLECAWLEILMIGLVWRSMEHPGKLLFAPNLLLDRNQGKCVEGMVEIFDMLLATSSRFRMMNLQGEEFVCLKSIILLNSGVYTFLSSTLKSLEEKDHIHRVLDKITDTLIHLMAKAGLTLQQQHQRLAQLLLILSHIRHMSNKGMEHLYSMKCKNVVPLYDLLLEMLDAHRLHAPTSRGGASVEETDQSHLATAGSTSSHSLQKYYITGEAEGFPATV
Method in brief: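 Agonist-mode confirmation run in the presence of 10.0nM (final) ICI-182,780 antagonist. The reporter was ERE-driven luciferase in VM7Luc4E2 cells, grown in charcoal-stripped serum. Cells were exposed to 15-concentration compound series for 22hr, then ONE-Glo luminescence was read.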

[18] = qHTS assay to identify small molecule agonists of the estrogen receptor alpha (ER-alpha) signaling pathway in the presence of an antagonist - cell viability counter screen (AID 1259386); note: series mostly up to about 92 µM; nearly all actives have a fitted effect of over 30% in size
Method in brief: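 Compounds tested at 15 concentrations for 22 h at 37C alongside 10.0nM (final) ICI-182,780 antagonist, in VM7Luc4E2 cells grown in phenol red-free, charcoal-stripped medium. Viability read by CellTiter-Fluor fluorescence after 1 h reagent incubation.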
% is set by controls: 0 for no effect and ±100 for the full control effect.

CC1=NN(c2cc(Cl)c(S(=O)(=O)O)cc2Cl)C(=O)C1N=Nc1ccc(S(=O)(=O)O)cc1 (stereo unspecified)
inactive: Potency [1] | outcome [2] | outcome [3] | Potency [4] | Potency [5] | Potency [6] | Potency [7] | Potency [8] | outcome [9] | outcome [10] | outcome [11] | outcome [12]

OCCN(CCO)c1ccccc1
inactive: Potency [1] | Potency [13] | Potency [14] | Potency [15] | Potency [16] | outcome [2] | Potency [17] | Potency [18] | Potency [5] | Potency [6] | Potency [7] | Potency [8] | outcome [9] | outcome [10] | outcome [11]

CCCNC(C)(C)COC(=O)c1ccccc1
inactive: Potency [1] | Potency [14] | Potency [15] | outcome [2] | Potency [17] | outcome [3] | Potency [18] | Potency [5] | Potency [6] | Potency [7] | Potency [8] | outcome [9] | outcome [10] | outcome [11] | outcome [12]

CCOc1ccccc1N
active: Potency [14] 54.1 µM
inactive: Potency [1] | Potency [17] | outcome [3] | Potency [4] | Potency [5] | Potency [6] | Potency [7] | outcome [9] | outcome [10] | outcome [11]

Cc1cc2c(s1)Nc1ccccc1N=C2N1CCN(C)CC1
inactive: Potency [1] | Potency [15] | outcome [2] | Potency [17] | Potency [5] | Potency [6] | Potency [7] | Potency [8] | outcome [9] | outcome [10] | outcome [11]

ClC(Cl)Cl
inactive: Potency [1] | Potency [13] | Potency [15] | outcome [2] | outcome [3] | Potency [4] | Potency [18] | Potency [5] | outcome [9] | outcome [10] | outcome [11]

CC/C=C\CCOC(=O)C(C)C
inactive: Potency [1] | Potency [15] | outcome [2] | Potency [17] | outcome [3] | Potency [4] | Potency [5] | Potency [6] | Potency [7] | Potency [8] | outcome [9] | outcome [11] | outcome [12]

C[C@]12C(=O)OC(=O)[C@H]1[C@H]1C=C[C@@H]2C1
inactive: Potency [1] | Potency [15] | outcome [2] | Potency [17] | outcome [3] | Potency [5] | Potency [6] | Potency [7] | Potency [8] | outcome [9] | outcome [10] | outcome [11] | outcome [12]

C[C@@H]1CN(c2c(F)c(F)c3c(=O)c(C(=O)O)cn(C4CC4)c3c2F)C[C@H](C)N1
inactive: activity change [1] 3.53% [at 18.9 µM, hits give high values] | Potency [16] | activity change, negative = cytotoxicity [2] 0.873% [at 19 µM] | activation [17] -0.582% [at 19 µM] | cAMP activity change [3] -0.3% [at 18.9 µM] | activity change, negative = cytotoxicity [18] 0.208% [at 19 µM] | activation [5] 4.11% [at 19 µM] | activity change, negative = inhibition [6] 6.07% [at 18.9 µM] | Potency [7] | viability change, negative = cytotoxic [9] 0.903% [at 15.8 µM] | activity change, negative = cytotoxicity [10] -0.146% [at 15.8 µM] | activation [11] -1.32% [at 15.8 µM] | activity, negative = inhibition [12] -3.72% [at 10.5 µM]

CCCCCCC
inactive: Potency [1] | Potency [14] | Potency [15] | outcome [2] | Potency [17] | outcome [3] | Potency [18] | Potency [5] | outcome [9] | outcome [10] | outcome [11] | outcome [12]

— PubChem BioAssay (Tox21)
